Test results published in the supplement of paper PMC11732987, “Enantioselective OTUD7B fragment discovery through chemoproteomics screening and high-throughput optimisation” (Communications Chemistry, 2025).
A number with no mark means an inactive call.

What was measured:
Experiment in all cases: log2 ratio of Biotin-Ahx-Ub-VS probe labelling (fragment/DMSO); higher = less target engagement (more negative = stronger competition), active = hit call of the paper (q ≤ 0.05, log2 ratio ≤ -1)
Settings in all cases: compound concentration: 200 uM; treatment time: 3 h
ALG13 = molecular target: T1, ALG13 (UniProt Q9NP73)
T1 sequence (whole entry): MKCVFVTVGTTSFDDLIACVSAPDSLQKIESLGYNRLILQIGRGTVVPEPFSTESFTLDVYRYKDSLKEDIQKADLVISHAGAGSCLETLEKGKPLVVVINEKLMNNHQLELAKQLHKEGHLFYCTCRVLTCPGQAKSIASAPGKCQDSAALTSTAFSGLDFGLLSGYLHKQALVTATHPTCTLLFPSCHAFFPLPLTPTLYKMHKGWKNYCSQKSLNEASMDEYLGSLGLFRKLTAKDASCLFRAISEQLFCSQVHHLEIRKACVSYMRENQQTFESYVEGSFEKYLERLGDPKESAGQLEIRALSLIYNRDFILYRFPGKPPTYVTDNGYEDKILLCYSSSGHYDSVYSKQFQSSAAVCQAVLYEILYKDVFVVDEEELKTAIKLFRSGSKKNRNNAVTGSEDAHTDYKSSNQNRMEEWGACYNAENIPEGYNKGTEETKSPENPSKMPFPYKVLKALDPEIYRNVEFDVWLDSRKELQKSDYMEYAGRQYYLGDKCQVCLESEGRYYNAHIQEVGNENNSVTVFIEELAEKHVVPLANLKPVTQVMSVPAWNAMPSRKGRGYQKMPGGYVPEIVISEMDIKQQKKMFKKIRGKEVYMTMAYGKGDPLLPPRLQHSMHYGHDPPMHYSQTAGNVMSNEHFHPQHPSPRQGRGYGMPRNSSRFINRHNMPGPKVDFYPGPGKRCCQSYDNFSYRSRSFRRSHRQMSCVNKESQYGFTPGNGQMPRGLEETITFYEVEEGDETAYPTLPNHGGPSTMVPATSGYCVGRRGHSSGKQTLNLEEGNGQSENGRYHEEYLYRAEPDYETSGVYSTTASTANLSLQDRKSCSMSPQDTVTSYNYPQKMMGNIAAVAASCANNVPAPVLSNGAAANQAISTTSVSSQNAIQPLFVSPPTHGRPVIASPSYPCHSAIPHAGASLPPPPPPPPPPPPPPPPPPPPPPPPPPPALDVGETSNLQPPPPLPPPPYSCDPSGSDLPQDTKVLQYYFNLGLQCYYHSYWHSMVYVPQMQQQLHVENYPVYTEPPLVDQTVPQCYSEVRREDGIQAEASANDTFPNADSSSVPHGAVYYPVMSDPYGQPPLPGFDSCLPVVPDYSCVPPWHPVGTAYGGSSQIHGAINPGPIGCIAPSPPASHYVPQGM
Outline: (§1)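 Labelling with Biotin-Ahx-Ub-VS (0.5 µM final, 1 h) followed a 3 h triplicate treatment of HEK293T lysate (495 µg per sample, Tris/CHAPS/IGEPAL buffer with protease inhibitors) with fragment at 200 µM or vehicle. Labelled DUBs were NeutrAvidin-enriched, digested with LysC and trypsin, and run by diaPASEF LC-MS/MS. The values, average log2 fragment/vehicle ratios by unpaired t-test, come from global-median-normalised Spectronaut label-free quantities. Proteins with ≥2 unique peptides were used.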

ATXN3 = ATXN3 (UniProt P54252)
Outline: as §1

BAP1 = molecular target: T2, BAP1 (UniProt Q92560)
T2 sequence (whole entry): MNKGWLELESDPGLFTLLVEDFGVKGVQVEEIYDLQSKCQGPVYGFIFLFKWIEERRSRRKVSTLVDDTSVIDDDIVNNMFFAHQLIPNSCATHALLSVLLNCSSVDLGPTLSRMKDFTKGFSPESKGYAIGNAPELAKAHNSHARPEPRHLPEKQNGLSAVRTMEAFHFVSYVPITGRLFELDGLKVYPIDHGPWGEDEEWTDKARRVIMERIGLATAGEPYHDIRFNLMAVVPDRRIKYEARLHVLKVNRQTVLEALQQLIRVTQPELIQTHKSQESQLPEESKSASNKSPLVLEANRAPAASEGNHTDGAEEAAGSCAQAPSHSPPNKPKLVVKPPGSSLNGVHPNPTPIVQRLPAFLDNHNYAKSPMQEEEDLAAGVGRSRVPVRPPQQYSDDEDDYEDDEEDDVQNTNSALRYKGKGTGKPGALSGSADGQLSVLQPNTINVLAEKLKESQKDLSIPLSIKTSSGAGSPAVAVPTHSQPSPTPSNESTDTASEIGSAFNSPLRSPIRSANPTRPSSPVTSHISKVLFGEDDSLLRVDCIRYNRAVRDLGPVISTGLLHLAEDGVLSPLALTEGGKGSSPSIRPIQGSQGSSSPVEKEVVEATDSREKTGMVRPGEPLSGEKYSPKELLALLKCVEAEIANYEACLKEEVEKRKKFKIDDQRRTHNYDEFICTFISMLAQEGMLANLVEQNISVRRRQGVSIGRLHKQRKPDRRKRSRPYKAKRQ
Outline: as §1

EIF3F = EIF3F (UniProt O00303)
Outline: as §1

EIF3H = EIF3H (UniProt O15372)
Outline: as §1

FAM105A = molecular target: T3, FAM105A (UniProt Q9NUU6)
T3 sequence (whole entry): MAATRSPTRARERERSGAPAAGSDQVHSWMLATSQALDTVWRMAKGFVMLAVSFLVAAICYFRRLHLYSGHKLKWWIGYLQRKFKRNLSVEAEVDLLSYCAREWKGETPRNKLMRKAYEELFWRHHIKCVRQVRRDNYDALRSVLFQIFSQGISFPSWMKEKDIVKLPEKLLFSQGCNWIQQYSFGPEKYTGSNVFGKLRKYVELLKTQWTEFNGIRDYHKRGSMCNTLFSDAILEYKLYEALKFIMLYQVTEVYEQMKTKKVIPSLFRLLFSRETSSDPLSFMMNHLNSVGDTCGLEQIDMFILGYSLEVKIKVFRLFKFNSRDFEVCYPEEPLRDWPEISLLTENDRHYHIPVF
Outline: as §1

OTUB1 = OTUB1 (UniProt Q96FW1)
Outline: as §1

OTUD4 = molecular target: T4, OTUD4 (UniProt Q01804)
T4 sequence (whole entry): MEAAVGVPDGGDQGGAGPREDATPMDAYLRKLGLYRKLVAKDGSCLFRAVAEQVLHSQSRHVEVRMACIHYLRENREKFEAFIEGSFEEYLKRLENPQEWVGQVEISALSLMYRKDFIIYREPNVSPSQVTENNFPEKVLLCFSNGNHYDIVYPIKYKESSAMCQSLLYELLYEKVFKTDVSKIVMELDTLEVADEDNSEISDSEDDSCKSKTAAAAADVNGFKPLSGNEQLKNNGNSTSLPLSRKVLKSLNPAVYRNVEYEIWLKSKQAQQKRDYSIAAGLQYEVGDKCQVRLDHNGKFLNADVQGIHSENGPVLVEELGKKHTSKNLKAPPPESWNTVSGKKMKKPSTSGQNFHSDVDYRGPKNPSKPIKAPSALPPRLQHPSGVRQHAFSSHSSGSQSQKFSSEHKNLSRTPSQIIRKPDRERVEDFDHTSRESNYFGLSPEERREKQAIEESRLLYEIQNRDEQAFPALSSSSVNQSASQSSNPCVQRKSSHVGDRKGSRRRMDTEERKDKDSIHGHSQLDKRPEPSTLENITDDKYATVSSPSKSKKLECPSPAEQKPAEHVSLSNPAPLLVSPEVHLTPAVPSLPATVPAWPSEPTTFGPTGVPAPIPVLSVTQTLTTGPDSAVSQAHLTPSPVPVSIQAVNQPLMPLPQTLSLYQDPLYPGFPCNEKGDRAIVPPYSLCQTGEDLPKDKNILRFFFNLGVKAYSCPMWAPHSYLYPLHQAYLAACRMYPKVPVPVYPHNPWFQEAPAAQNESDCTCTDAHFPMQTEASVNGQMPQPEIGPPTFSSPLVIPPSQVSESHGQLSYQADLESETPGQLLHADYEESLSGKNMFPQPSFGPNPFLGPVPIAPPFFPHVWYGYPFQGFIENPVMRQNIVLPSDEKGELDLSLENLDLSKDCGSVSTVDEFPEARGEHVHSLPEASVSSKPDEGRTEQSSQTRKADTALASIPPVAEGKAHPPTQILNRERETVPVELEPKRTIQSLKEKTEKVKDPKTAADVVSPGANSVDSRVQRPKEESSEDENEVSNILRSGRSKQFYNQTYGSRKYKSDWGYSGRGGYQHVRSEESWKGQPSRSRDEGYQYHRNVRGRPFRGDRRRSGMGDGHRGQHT
Outline: as §1

OTUD5 = molecular target: T5, OTUD5 (UniProt Q96G74)
T5 sequence (whole entry): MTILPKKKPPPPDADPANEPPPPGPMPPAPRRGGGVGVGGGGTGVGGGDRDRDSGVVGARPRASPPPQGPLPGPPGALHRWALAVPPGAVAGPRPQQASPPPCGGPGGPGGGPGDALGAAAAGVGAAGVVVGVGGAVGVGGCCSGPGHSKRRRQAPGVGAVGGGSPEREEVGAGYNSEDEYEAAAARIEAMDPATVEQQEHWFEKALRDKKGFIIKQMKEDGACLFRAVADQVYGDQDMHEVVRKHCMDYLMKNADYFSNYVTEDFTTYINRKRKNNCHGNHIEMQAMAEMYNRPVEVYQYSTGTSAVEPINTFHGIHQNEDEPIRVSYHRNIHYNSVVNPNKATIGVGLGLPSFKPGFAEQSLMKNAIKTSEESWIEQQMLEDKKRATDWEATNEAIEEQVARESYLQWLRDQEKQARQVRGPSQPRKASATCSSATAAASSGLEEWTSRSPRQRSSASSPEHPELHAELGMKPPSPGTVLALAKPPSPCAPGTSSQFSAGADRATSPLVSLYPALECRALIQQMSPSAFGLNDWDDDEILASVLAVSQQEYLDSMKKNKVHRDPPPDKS
Outline: as §1

OTUB1, sequence (Q96FW1 whole entry): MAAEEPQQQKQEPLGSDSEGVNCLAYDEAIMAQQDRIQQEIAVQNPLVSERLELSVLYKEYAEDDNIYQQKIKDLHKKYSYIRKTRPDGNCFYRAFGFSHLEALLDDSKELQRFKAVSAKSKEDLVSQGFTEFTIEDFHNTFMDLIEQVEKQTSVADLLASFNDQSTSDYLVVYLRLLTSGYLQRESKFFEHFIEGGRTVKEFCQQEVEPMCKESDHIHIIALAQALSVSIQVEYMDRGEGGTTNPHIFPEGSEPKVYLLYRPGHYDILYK
EIF3H, sequence (O15372 whole entry): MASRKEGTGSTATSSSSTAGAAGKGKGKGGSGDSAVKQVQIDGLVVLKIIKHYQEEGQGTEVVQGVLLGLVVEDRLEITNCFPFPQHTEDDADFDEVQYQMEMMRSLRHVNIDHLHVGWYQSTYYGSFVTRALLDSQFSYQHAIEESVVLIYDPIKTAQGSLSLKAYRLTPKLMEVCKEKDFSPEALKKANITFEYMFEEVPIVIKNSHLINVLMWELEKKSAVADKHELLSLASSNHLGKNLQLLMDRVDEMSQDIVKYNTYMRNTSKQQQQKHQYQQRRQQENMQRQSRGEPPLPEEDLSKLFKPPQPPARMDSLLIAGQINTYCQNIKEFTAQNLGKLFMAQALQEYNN
EIF3F, sequence (O00303 whole entry): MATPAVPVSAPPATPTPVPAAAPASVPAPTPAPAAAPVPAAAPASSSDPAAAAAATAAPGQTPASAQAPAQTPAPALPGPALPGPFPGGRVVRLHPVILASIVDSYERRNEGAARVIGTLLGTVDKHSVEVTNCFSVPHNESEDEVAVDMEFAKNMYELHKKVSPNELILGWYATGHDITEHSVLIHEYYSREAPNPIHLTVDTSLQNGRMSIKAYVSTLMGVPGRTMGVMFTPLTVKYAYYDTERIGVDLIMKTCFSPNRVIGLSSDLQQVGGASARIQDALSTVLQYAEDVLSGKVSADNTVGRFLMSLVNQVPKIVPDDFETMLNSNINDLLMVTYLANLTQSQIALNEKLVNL
ATXN3, sequence (P54252 whole entry): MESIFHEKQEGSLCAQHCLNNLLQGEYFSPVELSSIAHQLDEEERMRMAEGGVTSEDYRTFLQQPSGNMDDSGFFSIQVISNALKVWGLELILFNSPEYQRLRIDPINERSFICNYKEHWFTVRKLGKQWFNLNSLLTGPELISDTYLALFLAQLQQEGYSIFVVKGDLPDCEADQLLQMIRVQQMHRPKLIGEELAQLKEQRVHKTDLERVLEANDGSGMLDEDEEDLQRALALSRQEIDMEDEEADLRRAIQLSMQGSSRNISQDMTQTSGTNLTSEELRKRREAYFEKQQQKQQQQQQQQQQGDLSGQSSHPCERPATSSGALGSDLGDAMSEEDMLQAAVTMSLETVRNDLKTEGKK

How did the “log2 ratio of Biotin-Ahx-Ub-VS probe labelling” value (from here on “log2 ratio”) (ALG13) turn out when O=C(CCl)N1CCOC(CCc2ccccc2)C1 (centres undefined) was run?
Its value is -0.284.

What about the “log2 ratio” value (ATXN3) of the same compound?
Its value is -0.798.

And the “log2 ratio” value (BAP1)?
The value was -1.1 (active).

And the “log2 ratio” value (EIF3F)?
The value was -0.348.

And the “log2 ratio” value (EIF3H)?
Its value is 0.0677.

What about the “log2 ratio” value (FAM105A) of the same compound?
The value was -0.23.

What about the “log2 ratio” value (OTUB1) of the same compound?
The value was -0.408.

What about the “log2 ratio” value (OTUD4) of the same compound?
The value was -0.558.

What about the “log2 ratio” value (OTUD5) of the same compound?
The value was -0.502.
